Results reported in PubChem BioAssay AID1159580 (chemical genetic matrix, 2015).
Out of some 5,500 compounds screened, about 2,000 (36%) were called active. Not shown: some 18% with an inconclusive outcome. No stated cut-off is given here; in the data, active means normalized growth mostly below about 0.91 (no sharp cut-off); inconclusive means no clear call, values can overlap the other calls; inactive means mostly above about 0.92. Some of the results follow.

Test: chemical genetic growth profiling, strain panel (AID 1159580);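 further: tested at 20 µM; growth read once vehicle control cultures reached saturation at 30 °C; 1 = growth at the plate median or of vehicle wells; lower values mean less growth of the strain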
Settings: S. cerevisiae deletion strains, growth OD

Measured: normalized growth

CNNC
inactive: locus YAL013W, strain DEP1, active compounds read low 1.01 | locus YAL021C, strain ccr4, active compounds read low 1.01 | locus YAL026C, strain drs2, active compounds read low 1.02 | locus YAL030W, strain snc1, active compounds read low 1.02 | locus YBL061C, strain skt5, active compounds read low 1 | locus YBR009C, strain hhf1, active compounds read low 1.01 | locus YBR021W, strain FUR4, active compounds read low 1.04 | locus YBR023C, strain chs3, active compounds read low 1 | locus YBR171W, strain sec66, active compounds read low 0.995 | locus YBR229C, strain ROT2, active compounds read low 1.01 | locus YBR231C, strain swc5, active compounds read low 1.01 | locus YBR279W, strain paf1, active compounds read low 1.02 | locus YCL011C, strain gbp2, active compounds read low 1.01 | locus YCL016C, strain dcc1, active compounds read low 1.04 | locus YCL029C, strain bik1, active compounds read low 1.01 | locus YCL069W, strain vba3, active compounds read low 1.01 | locus YCR088W, strain abp1, active compounds read low 1.01 | locus YDL005C, strain med2, active compounds read low 0.987 | locus YDL035C, strain GPR1, active compounds read low 1.02 | locus YDL040C, strain nat1, active compounds read low 1 | locus YDL074C, strain BRE1, active compounds read low 1.07 | locus YDL101C, strain DUN1, active compounds read low 1.03 | locus YDL134C, strain PPH21, active compounds read low 1.02 | locus YDL185W, strain tfp1, active compounds read low 1.01 | locus YDL192W, strain arf1, active compounds read low 0.995 | locus YDR001C, strain nth1, active compounds read low 1.02 | locus YDR069C, strain doa4, active compounds read low 1.02 | locus YDR101C, strain arx1, active compounds read low 0.989 | locus YDR137W, strain rgp1, active compounds read low 1.04 | locus YDR150W, strain NUM1, active compounds read low 1 | locus YDR159W, strain sac3, active compounds read low 0.991 | locus YDR162C, strain NBP2, active compounds read low 1.03 | locus YDR195W, strain ref2 0.981 | locus YDR297W, strain sur2, active compounds read low 1 | locus YDR318W, strain mcm21, active compounds read low 0.997 | locus YDR334W, strain swr1, active compounds read low 1.01 | locus YDR335W, strain msn5, active compounds read low 1.01 | locus YDR388W, active compounds read low 0.994 | locus YDR392W, strain spt3, active compounds read low 1.01 | locus YDR502C, strain sam2, active compounds read low 1.01 | locus YEL003W, strain gim4, active compounds read low 1.01 | locus YEL037C, strain rad23, active compounds read low 1.02 | locus YEL061C, strain CIN8 (second series), active compounds read low 1.01 | locus YEL061C, strain CIN8, active compounds read low 1.01 | locus YER015W, strain faa2, active compounds read low 1.01 | locus YER016W, strain bim1, active compounds read low 1.01 | locus YER110C, active compounds read low 0.996 | locus YER111C, strain swi4, active compounds read low 1 | locus YER155C, strain BEM2 (second series), active compounds read low 1.04 | locus YER155C, strain BEM2, active compounds read low 1.03 | locus YER167W, strain BCK2, active compounds read low 1.02 | locus YFR010W, strain ubp6, active compounds read low 0.993 | locus YGL078C, strain dbp3, active compounds read low 1 | locus YGL086W, strain mad1, active compounds read low 1.01 | locus YGL167C, strain pmr1, active compounds read low 0.998 | locus YGL173C, strain kem1, active compounds read low 0.987 | locus YGL227W, strain vid30, active compounds read low 1.01 | locus YGL240W, strain doc1, active compounds read low 0.995 | locus YGL248W, strain PDE1, active compounds read low 1.02 | locus YGL253W, strain hxk2, active compounds read low 1 | locus YGR078C, strain PAC10, active compounds read low 1.04 | locus YGR135W, strain pre9, active compounds read low 1.01 | locus YGR229C, strain SMI1, active compounds read low 1.02 | locus YGR252W, strain gcn5, active compounds read low 0.955 | locus YHR013C, strain ard1, active compounds read low 1.02 | locus YHR027C, strain rpn1, active compounds read low 1.02 | locus YHR030C, strain SLT2, active compounds read low 1.02 | locus YHR079C, strain IRE1 (second series), active compounds read low 1 | locus YHR094C, strain hxt1, active compounds read low 0.998 | locus YHR129C, strain ARP1, active compounds read low 1.02 | locus YHR142W, strain chs7, active compounds read low 1.04 | locus YHR200W, strain rpn10, active compounds read low 1 | locus YIL066C, strain RNR3, active compounds read low 1.01 | locus YIL073C, strain SPO22, active compounds read low 0.998 | locus YIL125W, strain kgd1, active compounds read low 0.99 | locus YIR030C, strain dcg1, active compounds read low 1.01 | locus YJL092W, strain hpr5, active compounds read low 1.03 | locus YJL095W, strain BCK1 (second series), active compounds read low 1.01 | locus YJL095W, strain BCK1, active compounds read low 1.05 | locus YJL115W, strain asf1, active compounds read low 0.994 | locus YJL129C, strain trk1, active compounds read low 1.01 | locus YJL134W, strain LCB3, active compounds read low 1.02 | locus YJL154C, strain vps35, active compounds read low 1.02 | locus YJL164C, strain tpk1, active compounds read low 0.996 | locus YJL166W, strain qcr8, active compounds read low 0.997 | locus YJL168C, strain set2, active compounds read low 1 | locus YJL187C, strain SWE1 (second series), active compounds read low 1.02 | locus YJR043C, strain POL32, active compounds read low 0.998
